# Compound activity: PubChem BioAssay, National Center for Advancing Translational Sciences (NCATS)
# RE007 growth inh: qHTS Assay for Inhibitors of the HIV-1 protein Vpr. S. pombe RE007 Vpr strain, BacTiter-Glo ATP luminescence, 24 h. Potency, µM (series often up to 92.2 µM), for the others: at the top dose activity change, negative = less growth, actives largely listed as inhibitors. 360,000 tested, 0.21% active. AID 651644, 2012; active = well fitted falling curve with a large enough effect; inconclusive = small, poorly fitted or top-dose-only effect; inactive = no such curve, though single readings can be large or run the other way; note: potency is the fitted concentration of half-maximal effect; % is set by controls: 0 for no effect and ±100 for the full control effect; nearly all actives have a fitted effect of over 50% in size
#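 Fission yeast strain RE007, carrying one chromosomally integrated HIV-1 vpr copy, was seeded at OD 0.01 in PMG+AL medium with 23 nL pinned compound. After 24 h at 30 °C and 99% humidity, viability was read by BacTiter-Glo luminescence.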
# CHX counter: Cycloheximide Counterscreen for Small Molecule Inhibitors of Shiga Toxin | 300,000 tested, 12% active | max response, % | cell reporter, cycloheximide protein synthesis inhibition counterscreen; in the data active = max response mostly above about 13%, no sharp cut-off; inactive = mostly below about 14%; note: read at 38.3 µM for the half of the compounds with a filed dose; 0% is about no effect
# TbPYK inhibitor: qHTS of Trypanosoma Brucei Inhibitors. 410,000 tested, 0.12% active. Potency, µM (titrated, usually from 76.8 µM), for inactives: top-dose activity, negative = inhibition, hits mostly inhibitors. pyruvate kinase (Trypanosoma brucei), Q57TT1. TbPYK enzyme, Kinase-Glo Plus ATP luminescence, 45 min; note: potency is the fitted concentration of half-maximal effect; % is set by controls: 0 for no effect and ±100 for the full control effect; nearly all actives have a fitted effect of over 50% in size
#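 Glycolytic pyruvate kinase of T. brucei was incubated with substrate, test compound and 130 uM ADP for 45 minutes at room temperature. Luminescent Kinase-Glo Plus signal was measured after 10 minutes.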
# LmPK inh: qHTS Assay for Inhibitors of Leishmania Mexicana Pyruvate Kinase (LmPK); AID 1721, 2009; Potency, µM (series often up to 57.5 µM), without a hit: at the highest dose activity change, negative = inhibition, most hits filed as inhibitors; 290,000 tested, 0.37% active; purified LmPK, Kinase-Glo ATP luminescence, 1 h; note: potency is the fitted concentration of half-maximal effect; % is set by controls: 0 for no effect and ±100 for the full control effect
# Target sequence (Q27686 whole entry, looked up): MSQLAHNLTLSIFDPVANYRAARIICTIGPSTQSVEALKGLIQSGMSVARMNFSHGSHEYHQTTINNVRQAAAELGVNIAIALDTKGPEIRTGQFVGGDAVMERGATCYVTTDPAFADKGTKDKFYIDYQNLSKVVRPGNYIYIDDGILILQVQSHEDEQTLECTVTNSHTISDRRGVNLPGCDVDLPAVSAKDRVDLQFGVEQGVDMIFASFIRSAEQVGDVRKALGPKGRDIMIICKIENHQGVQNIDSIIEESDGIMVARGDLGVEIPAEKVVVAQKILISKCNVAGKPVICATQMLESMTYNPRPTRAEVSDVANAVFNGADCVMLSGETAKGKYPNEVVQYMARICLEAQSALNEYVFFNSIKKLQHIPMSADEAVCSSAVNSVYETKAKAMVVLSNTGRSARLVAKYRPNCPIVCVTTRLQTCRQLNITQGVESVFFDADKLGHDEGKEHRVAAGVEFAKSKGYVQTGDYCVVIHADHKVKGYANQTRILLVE
#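 Purified LmPK (0.1 nM) converted ADP (0.1 mM) to ATP with PEP (0.5 mM) in imidazole buffer pH 7.2 with KCl and MgCl2, 1 h at room temperature. ATP was read by Kinase-Glo luminescence; data normalized to uninhibited and no-enzyme controls.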
# Shiga inhibitor: A qHTS for Small Molecule Inhibitors of Shiga Toxin; inhibition, % at 38.7 µM; Vero cells, Shiga toxin protein synthesis inhibition reporter; 290,000 tested, 9.2% active; in the data active = inhibition mostly above about 28%, no sharp cut-off; inactive = mostly below about 43%; note: 0% is about no effect
# FBPA Giardia inh: qHTS Assay for Inhibitors of Fructose-1,6-bisphosphate Aldolase from Giardia Lamblia; Potency, µM (titrated, usually from 59.6 µM), for the others: top-dose activity, negative = inhibition, hits mostly inhibitors; purified Giardia FBPA; 290,000 tested, 0.71% active; AID 2451, 2010; A8B2U2; note: potency is the fitted concentration of half-maximal effect; % is set by controls: 0 for no effect and ±100 for the full control effect; nearly all actives have a fitted effect of over 55% in size
#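 40 nM FBPA preincubated 10 min at RT with compound (up to 57.5 uM final), then substrate plus GAPDH/TPI/NAD/arsenate coupling and diaphorase/resazurin added. Fluorescence read after 20 min at RT, 525/598 nm.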
# Numbers without * were called inactive; ? = inconclusive; . = not tested or not shown; [ ] = another dose, or the depositor's remark. The full list was thinned out, with hits kept by preference. Unless noted, calls come from the whole dose curve; as a rule, active = well fitted curve in the direction sought with a large enough effect; inconclusive = small, poorly fitted or top-dose-only effect, or another doubt; inactive = no such curve, though single readings can be large; an effect the other way counts as inactive or inconclusive.
SMILES,RE007 growth inh,CHX counter,TbPYK inhibitor,LmPK inh,Shiga inhibitor,FBPA Giardia inh
CCOc1ccc(NC(=O)Cn2ccn3nc(-c4ccc(OC)c(OC)c4)cc3c2=O)cc1,.,.,0%,.,.,.
O=c1cc(CSc2nnc(-c3ccccc3)o2)c2ccccc2[nH]1,-3%,10*,-3%,2%,5,-1%
CCCCOc1ccc(-c2cn3ccccc3n2)cc1[N+](=O)[O-],?,62*,4%,-15%,103*,-14%
COc1ccc(OCC(=O)Nc2ccc3oc(-c4ccncc4)nc3c2)cc1,7%,1,0%,11%,-12,-1%
Nc1ncc(Br)cc1N=Cc1ccccc1,18%,75*,-5%,-3%,27*,1.1µM*
COc1ccc(NC(=O)CSc2nnc(-c3cccc(O)c3)o2)cc1,5%,10,1%,4%,34,-8%
CCN(CC)CCn1c2c(c(SCC(=O)Nc3cccc(C(F)(F)F)c3)nc1=O)CCC2,.,.,7%,.,.,.
Oc1c(C(c2ccc(F)cc2)N2CCCC2)sc2nc(-c3ccco3)nn12 (stereo not drawn),.,.,-6%,.,.,.
O=C(Nc1nnc(CC2=CCCCC2)s1)c1cccs1,-12%,30*,-4%,-6%,100*,10%
COC(=O)NC(CC(C)=O)c1cccs1 (stereo not drawn),.,.,.,.,.,-1%[12.9 µM]
O=C(CCc1nc2ccccc2s1)c1ccccc1,-29%,37*,-10%,1%,4,-13%
Cc1ccc(NC(=O)NC2CCCCCCC2)cc1,15%,40*,-6%,0%,71*,.
Cc1cccc(N2CCN(C(=O)C3CCCN(S(=O)(=O)c4ccc5c(c4)oc(=O)n5C)C3)CC2)c1C (stereo not drawn),.,.,-1%,.,.,.
CCOC(=O)N1CCN(C(=O)CSCc2ccccc2)CC1,1%,35*,-6%,1%,22,1%
Cc1cc(C=C2C(=O)N(C)C(=S)N(C)C2=O)c(C)n1C1CCCC1,19%,1,-22%,-4%,27,-12%
Cc1ccc(C2=Nc3ccccc3N=C(C(Cl)Cl)C2)cc1,-21%,41*,-15%,?,123*,?
O=C(O)COc1cccc2c1CCC=C2CCO/N=C(\c1ccccc1)c1cccnc1,.,-4,.,.,1,?
COc1cccc(NC(=O)c2sc3nc(C)c(C(=O)Nc4ccc(Cl)cc4)c(-c4ccc(Br)cc4)c3c2N)c1,.,.,-2%,.,.,.
Cc1ccc(CNc2ccc(O)cc2)cc1,-8%,24,-28%,-10%,43,3.5µM*
COC(=O)N1C(/C=C/c2ccc3c(c2)OCO3)=Cc2ccccc2C1CC(C)=O (stereo not drawn),.,.,.,-3%[11.5 µM],.,7%[12.9 µM]
Cc1nc2ccccc2n1CCc1nc2c3ccccc3nc(SCc3ccc(F)cc3)n2n1,.,.,3%,.,.,.
O=C(CSc1cn(CC(=O)N2CCOCC2)c2ccccc12)Nc1ccccc1F,.,.,-4%,.,.,.
COC(=O)CC1c2ccccc2C=C(/C=C/c2ccc3c(c2)OCO3)N1C(=O)OC (stereo not drawn),.,.,.,-13%[11.5 µM],.,0%[12.9 µM]
COC/C=C/C1=CC2=CC(=O)C(C)(OC(=O)c3cnc4ccccc4n3)C(=O)C2=CN1Cc1ccc(OC)cc1 (stereo not drawn),1%,-1,2%,-5%[11.5 µM],-2,?
C[n+]1cccc(C2C(C#N)=C(N)Oc3c2ccc2ccccc32)c1 (stereo not drawn),-13%,51*,-3%,-4%,76*,?
SMILES,RE007 growth inh,CHX counter,TbPYK inhibitor,LmPK inh,Shiga inhibitor,FBPA Giardia inh
COc1ccccc1CNC(=O)CN1C(=O)CCc2cc(S(=O)(=O)N3CCCCC3)ccc21,.,.,-2%,.,.,.
O=C(Nc1ccnn1C1CCN(C(=O)c2ccc(F)cc2)CC1)C1CCOC1 (stereo not drawn),-3%,-4,3%,1%,-6,2%
O=C(Nc1ccc(N2CCOCC2)cc1)c1ccc(Br)o1,-4%,28*,-17%,-27%,79*,.
O=C(CN1C(=O)COc2ccc(S(=O)(=O)NC3CCCC3)cc21)NCc1ccc(Cl)cc1,.,.,-1%,.,.,.
CC(C)(C)c1ccc(-c2nc(N)nc(N)n2)cc1,-17%,33*,-1%,0%,26,2%
Oc1c(C(c2ccccc2)N2CCC(O)CC2)sc2nc(-c3ccco3)nn12 (stereo not drawn),.,.,9%,.,.,.
Cc1c(O)ccc(/C=N/Nc2nc(-c3cccnc3)nc3ccccc23)c1O,6%,59*,2%,1%,49*,0%
Cc1c(C(=O)OCC(C)(C)CN(C)C)oc2ccccc12,-11%,44*,5%,-2%,87*,-8%
C=CCn1c(-c2ccc(OC)cc2)csc1=Nc1c(C)n(C)n(-c2ccccc2)c1=O,-15%,-4,-5%,5%,-22,1%
CCC(C)NC(=O)c1ccc(C(=O)c2ccccc2)cc1 (stereo not drawn),-19%,40*,-1%,-1%,71*,4%
Cc1cccc(/C=c2\s/c(=C\C(=O)C(C)(C)C)[nH]c2=O)c1,1%,23*,-5%,4%,41,13%
CC(C)(C)c1ccc(-c2nc3cc(N)ccc3o2)cc1,15%,51*,-4%,0%,94*,-6%
O=C(CNC(=O)c1ccco1)OCc1ccc(C(=O)Oc2ccccc2)cc1,-5%,33*,-2%,1%,24*,12%
CCc1c(C)nc(SCC(=O)c2ccc(C)c(C)c2)[nH]c1=O,-13%,19*,-7%,3%,44,-7%
Cc1cccn2c(=O)c(/C=C(\C#N)c3nc4ccccc4n3C)c(Oc3ccc(Cl)cc3)nc12,.,.,1%,.,.,.
COc1ccc([C@@H]2[C@@H]3C(=O)N(C(C)(C)C)C(=O)[C@@H]3[C@]3(CC(C)C)C(=O)N(c4ccccc4)C(=O)N23)cc1,6%,16*,0%,1%,26,5%
Cc1sc2ncnc(OCC(=O)N3CCN(S(=O)(=O)c4ccc(Cl)cc4)CC3)c2c1C,13%,10*,1%,2%,14,12%
C=CCOC(=O)N[C@H](C[N+](=O)[O-])c1ccccc1,.,.,.,.,.,-2%
COc1ccc(-c2csc(-c3cccs3)n2)c(OC)c1,-8%,34*,1%,-9%,70*,-6%
Cc1ccc(-c2nonc2NC(=O)c2ccc(F)cc2)cc1C,.,.,0%,.,.,.
CCOC(=O)CSc1nc(N)c(C#N)c(-c2cccs2)c1C#N,-8%,10,-2%,7%,-24,-3%
CCCC[C@@H]1CCCO[C@@](C(=O)NCCOC)(C(F)(F)F)C1,.,-6,.,.,-11,2%
O=C(Nc1ccc(S(=O)(=O)N2CCOCC2)cc1)c1ccccc1,-14%,-2,7%,-1%,-9,7%
CCc1ccc(NC(=O)CCn2cnc3ccccc3c2=O)cc1,.,.,1%,.,.,.
